This note sets out measurements from PubChem BioAssay AID624035 (The Scripps Research Institute Molecular Screening Center, 2012).

Usually EC50 stands for the concentration giving half of the maximal effect.

Values without a mark were called inactive.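 How the source made its calls: active means compounds cutting enzyme signal by half at 10000 nM or lower, the printed EC50; inactive means the rest.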

A short description of this assay: optical artefacts in IDE activity readout – biochemical, fluorogenic FRET1 peptide substrate, artefact control for IDE activator project, late-stage follow-up (AID 624035). The settings on record: recombinant IDE, FRET1 substrate fluorescence, artifact counterscreen.
With `CCCCN(C)C1=CC2=CC(=C(C#N)C#N)CCC2CC1` (stereo not drawn), the EC50 was above 10 µM. `CCN(CC)C1=CC2=CC(=C(C#N)C#N)CCC2CC1` (stereo not drawn): the EC50 was above 10 µM.

On to `CN(C)/C=C1\C=C2C(=O)c3ccccc3N2C1=O`, for which the EC50 was above 10 µM. To `N#CC(C#N)=C1C=C2C=C(N3CCCCCC3)CCC2CC1` (stereo not drawn) belongs above 10 µM; to `N#CC(C#N)=C1C=C2C=C(N3CCOCC3)CCC2CC1` (stereo not drawn), above 10 µM; to `O=c1ccc2c(-c3ccccc3)c3ccc(O)cc3oc-2c1`, above 10 µM. As to `CCN1CCN(C2=CC3=CC(=C(C#N)C#N)CCC3CC2)CC1` (stereo not drawn), the EC50 is above 10 µM. Regarding `C/C(CC(=O)Nc1ccc(N(C)C)cc1)=N\NC(=O)c1ccncc1`, the EC50 was above 10 µM.
